Assay results as given in PubChem BioAssay (NCATS).
Results filed as inconclusive are left out. Entries that show only a call come without a potency. Activity calls are given as the source filed them. The call rests on the fitted dose curve; in most records, active means well fitted cell-killing curve with a large enough effect; inconclusive means small, poorly fitted or top-dose-only effect, or effect the other way; inactive means no such curve, though single readings can be large or run the other way.
Potency means the concentration at half of the fitted maximal effect.

Assay: Quantitative High-Throughput drug screen in 47 multiple myeloma cell lines against the NCATS MIPE library collection: LP1_DSMZ cell viability assay (AID 1918982); further: nearly all actives have a fitted effect of over 35% in size
Conditions: LP1 myeloma viability, CellTiter-Glo ATP luminescence, 48 h; series mostly up to 45.8 µM
Description: PI: Beverly A. Mock Ph.D.
Laboratory of Cancer Biology and Genetics,
Center for Cancer Research, National Cancer Institute,
National Institute of Health, Bethesda, Maryland
Drug resistance and disease progression are common in multiple myeloma (MM) patients, underscoring the need for new therapeutic combinations. […] We hypothesized that effective combinations would reduce MYC expression and enhance p16 activity. […] These preclinical data identify potentially useful drug combinations for evaluation in drug-resistant MM and reveal potential mechanisms of combined drug sensitivity.
Described herein is the primary MIPE qHTS used to cherrypick compounds. Validated compounds were then further tested for potential synergistic activiy.
[1] Peat TJ, Gaikwad SM, Dubois W, Gyabaah-Kessie N, Zhang S, Gorjifard S, Phyo Z, Andres M, Hughitt VK, Simpson RM, Miller MA, Girvin AT, Taylor A, Williams D, D'Antonio N, Zhang Y, Rajagopalan A, Flietner E, Wilson K, Zhang X, Shinn P, Klumpp-Thomas C, McKnight C, Itkin Z, Chen L, Kazandijian D, Zhang J, Michalowski AM, Simmons JK, Keats J, Thomas CJ, Mock BA. Drug combinations identified by high-throughput screening promote cell cycle transition and upregulate Smad pathways in myeloma. Cancer Lett. 2023 Aug 1;568:216284. doi: 10.1016/j.canlet.2023.216284. Epub 2023 Jun 24. PMID: 37356470; PMCID: PMC10408729.
SEQUENCE No. (e.g., 1, 2, 3, etc.); […] (e.g., Cells, Incubation, Reagent, etc.); VALUE and DESCRIPTION.
1; Cells; 5 uL; white, solid bottom 1536-well Greiner assay plate.
2; Compounds; 23 nL; Kalypsis pin tool (Wako USA) equipped with a 1536-well pin head to transfer to the assay plates.
3; Incubation; 48 hours; 37C incubation.
4; Reagent;5uL; CellTiter Glo (Promega).
5; Detector; 425V; Luminescence; Viewlux PerkinElmer.
NOTES (numbers refer to Sequence numbers above)
1. The cell-based screening methods employed in this study were like those previously published. Briefly, the corresponding myeloma cell lines were screened in 1,536-well plates with 500 cells, 5-uL per well for inhibition of cell viability (assessed by measuring ATP levels with CellTiterGlo).
2. NCATS MIPE 4.0 library of approved and investigational drugs were added using the Kalypsis pin tool. Wells treated with DMSO only for 100% viability and media only for 0% viability were used as controls.
3. The assay plates were covered and incubated for 48 hours in a 37C, 5% CO2 incubator with controlled humidity.
4. After 48 hours, CellTilter-GloTM luminescent substrate mix (Promega) reagent was added to the assay plate and plates we incubated for 5 min at room temperature.
5. Signal was measured as median relative luminescence units on a ViewLux (PerkinElmer) multiplate reader.
[1] Heske CM, Davis MI, Baumgart JT, Wilson K, Gormally MV, Chen L, Zhang X, Ceribelli M, Duveau DY, Guha R, Ferrer M, Arnaldez FI, Ji J, Tran HL, Zhang Y, Mendoza A, Helman LJ, Thomas CJ. Matrix Screen Identifies Synergistic Combination of PARP Inhibitors and Nicotinamide Phosphoribosyltransferase (NAMPT) Inhibitors in Ewing Sarcoma. Clin Cancer Res. 2017 Dec 1;23(23):7301-7311. doi: 10.1158/1078-0432.CCR-17-1121. Epub 2017 Sep 12. PMID: 28899971; PMCID: PMC6636827.
With `O=C(c1ccc(F)cc1)C1CCN(CCn2c(=O)[nH]c3ccccc3c2=O)CC1` the Potency was “inactive”. In the case of `Clc1ccc2nsnc2c1NC1=NCCN1`, the Potency is reported as “inactive”. With `CCN1CCCC1CNC(=O)c1cc(S(=O)(=O)CC)c(N)cc1OC` (stereo not given) the Potency was “inactive”. In the case of `NC(CO)C(=O)NNCc1ccc(O)c(O)c1O` (stereo not given), the Potency is reported as 20.9 µM (active). In the case of `O=C(Nc1ccc([N+](=O)[O-])cc1Cl)c1cc(Cl)ccc1O`, the Potency is reported as 0.743 µM (active). For `CCc1cccc2c3c([nH]c12)C(CC)(CC(=O)O)OCC3` (stereo not given), the Potency was “inactive”. With `CC(CCc1ccc(O)cc1)NCCc1ccc(O)c(O)c1` (stereo not given) the Potency was 20.9 µM (active). With `CCOC(=O)c1ncn2c1CN(C)C(=O)c1cc(F)ccc1-2` the Potency was “inactive”. In the case of `NC(=O)NO`, the Potency is reported as 2.64 µM (active). For `CCOC(=O)Nc1ccc(NCc2ccc(F)cc2)nc1N`, the Potency was “inactive”. With `CC[N+](CC)(CC)CCOc1cccc(OCC[N+](CC)(CC)CC)c1OCC[N+](CC)(CC)CC` the Potency was “inactive”. For `CN1C(C(=O)Nc2ccccn2)=C(O)c2ccccc2S1(=O)=O`, the Potency was “inactive”. In the case of `CC(COc1ccccc1)N(CCCl)Cc1ccccc1` (stereo not given), the Potency is reported as “inactive”. For `CC(C(=O)O)c1cccc(C(=O)c2ccccc2)c1` (stereo not given), the Potency was “inactive”. In the case of `Cc1ccc(C(=O)Nc2ccc(S(=O)(=O)O)c3cc(S(=O)(=O)O)cc(S(=O)(=O)O)c23)cc1NC(=O)c1cccc(NC(=O)Nc2cccc(C(=O)Nc3cc(C(=O)Nc4ccc(S(=O)(=O)O)c5cc(S(=O)(=O)O)cc(S(=O)(=O)O)c45)ccc3C)c2)c1`, the Potency is reported as “inactive”. For `CN(CCOc1ccc(NS(C)(=O)=O)cc1)CCc1ccc(NS(C)(=O)=O)cc1`, the Potency was “inactive”. With `CC[C@@]1(O)C(=O)OCc2c1cc1n(c2=O)Cc2cc3c(CN(C)C)c(O)ccc3nc2-1` the Potency was 13.2 µM (active). With `CC(C)C(=O)Nc1ccc([N+](=O)[O-])c(C(F)(F)F)c1` the Potency was “inactive”. With `CC#C[C@]1(O)CC[C@H]2[C@@H]3CCC4=CC(=O)CCC4=C3[C@@H](c3ccc(N(C)C)cc3)C[C@@]21C` the Potency was 2.64 µM (active). In the case of `CC(C)(Oc1ccc(C2CC2(Cl)Cl)cc1)C(=O)O` (stereo not given), the Potency is reported as “inactive”. With `N[C@@H](Cc1c[nH]c2ccc(O)cc12)C(=O)O` the Potency was “inactive”. For `Cn1c(=O)c2[nH]cnc2n(C)c1=O`, the Potency was “inactive”. For `CC12CC3CC(C)(C1)CC(N)(C3)C2`, the Potency was “inactive”. With `CC1COc2c(N3CCN(C)CC3)c(F)cc3c(=O)c(C(=O)O)cn1c23` (stereo not given) the Potency was “inactive”. With `CS(=O)(=O)CCNCc1ccc(-c2ccc3ncnc(Nc4ccc(OCc5cccc(F)c5)c(Cl)c4)c3c2)o1` the Potency was 18.7 µM (active). In the case of `CN1CCN(C2=Nc3cc(Cl)ccc3Nc3ccccc32)CC1`, the Potency is reported as “inactive”. For `CNCCCC12CCC(c3ccccc31)c1ccccc12`, the Potency was 20.9 µM (active). In the case of `CN1C2CCC1CC(OC(=O)C(CO)c1ccccc1)C2` (stereo not given), the Potency is reported as “inactive”. In the case of `Nc1nc2c(ncn2COC(CO)CO)c(=O)[nH]1`, the Potency is reported as 23.5 µM (active). In the case of `NS(=O)(=O)c1cc2c(cc1Cl)NCNS2(=O)=O`, the Potency is reported as “inactive”. In the case of `CC(C)NCC(O)COc1ccc(CCOCC2CC2)cc1` (stereo not given), the Potency is reported as “inactive”. For `NC(=O)OCC(COC(N)=O)c1ccccc1`, the Potency was “inactive”. In the case of `Nc1c2c(nc3ccccc13)CCCC2`, the Potency is reported as “inactive”. In the case of `COc1cc2c(c(OC)c1OC)-c1ccc(OC)c(=O)cc1[C@@H](NC(C)=O)CC2`, the Potency is reported as “inactive”. In the case of `O=C1N(c2ccccc2)c2ccccc2C1(Cc1ccncc1)Cc1ccncc1`, the Potency is reported as “inactive”. With `COc1nc(C)nc(Cl)c1NC1=NCCN1` the Potency was “inactive”. For `C[C@@H]1CC(=O)NN=C1c1ccc(NN=C(C#N)C#N)cc1`, the Potency was 20.9 µM (active). For `CC1(C)O[C@H]2CC(=O)OC[C@]23[C@H]2CC[C@@]4(C)[C@H](c5ccoc5)OC(=O)[C@H]5O[C@]54[C@]2(C)C(=O)C[C@@H]13`, the Potency was “inactive”. In the case of `Cc1ccccc1N1C(=O)c2cc(S(N)(=O)=O)c(Cl)cc2NC1C` (stereo not given), the Potency is reported as “inactive”. For `COC(=O)Nc1nc2ccc(C(=O)c3cccs3)cc2[nH]1`, the Potency was 0.0105 µM (active).
